{
  "source": "PubChem BioAssay (Tox21)",
  "note": "Records with an inconclusive call do not appear. Values without a mark were called inactive. Calls of active or inactive are those of the source. Calls come from the whole dose curve; as a rule, active = well fitted cell-killing curve with a large enough effect in the repeat runs; inconclusive = weak or mixed curves, or effect the other way; inactive = flat fitted curve, though single readings scatter. % is set by controls: 0 for no effect and ±100 for the full control effect.",
  "data": [
    {"assay": "cAMP Responsive Elements (CRE) small molecule antagonists, cell-based qHTS assay: qHTS cell viability counter screen (AID 2060913); note: nearly all actives have a fitted effect of over 40% in size", "settings": "CRE-bla HEK293T viability, CellTiter-Glo luminescence, 5 h; series mostly up to 92.4 µM; viability change, negative = cytotoxic: at the top concentration", "how_it_was_run": "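Cytotoxicity counter screen multiplexed with the CRE-bla antagonist read: HEK293T cells in DMEM with dialyzed FBS and 25 mM HEPES were treated 3 hrs under 0.25 uM final NKH477, then viability measured by CellTiter-Glo luminescence.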", "values": [
      {"smiles": "CC(C)(C)c1ccc(C(=O)CCCCl)cc1", "viability change, negative = cytotoxic": "0.678% [at 42.5 µM]"},
      {"smiles": "CCN(CC)c1ccc2c(-c3ccccc3C(=O)O)c3ccc(=[N+](CC)CC)cc-3oc2c1", "viability change, negative = cytotoxic": "-12%"},
      {"smiles": "CC1Cc2ccccc2N1NC(=O)c1ccc(Cl)c(S(N)(=O)=O)c1", "note": "(stereo not given)", "Potency": "inactive"},
      {"smiles": "Cc1ccccc1OCC1CO1", "note": "(stereo not given)", "viability change, negative = cytotoxic": "-1.32%"},
      {"smiles": "CC1=CC=C(C(C)C)CC1", "viability change, negative = cytotoxic": "0.186%"},
      {"smiles": "O=C(O)CCCCC1CCSS1", "note": "(stereo not given)", "Potency": "inactive"},
      {"smiles": "NC(=O)Nc1ccccc1", "viability change, negative = cytotoxic": "1.16%"},
      {"smiles": "CCN(C=O)CC", "viability change, negative = cytotoxic": "1.98%"},
      {"smiles": "CSc1ccc(C(=O)c2[nH]c(=O)[nH]c2C)cc1", "viability change, negative = cytotoxic": "-2.34% [at 42.5 µM]"},
      {"smiles": "CC(C(O)c1ccc(O)cc1)N1CCC(Cc2ccccc2)CC1", "note": "(stereo not given)", "viability change, negative = cytotoxic": "-1.4% [at 42.5 µM]"},
      {"smiles": "Cc1nc2n(c(=O)c1CCN1CCC(c3noc4cc(F)ccc34)CC1)CCC[C@H]2O", "viability change, negative = cytotoxic": "2.27% [at 18.9 µM]"},
      {"smiles": "O=C1CCCc2ccccc21", "viability change, negative = cytotoxic": "5.1%"},
      {"smiles": "Cc1cc(C)c(S(=O)(=O)O)cc1N=Nc1cc(S(=O)(=O)O)c2ccccc2c1O", "viability change, negative = cytotoxic": "9.62%"},
      {"smiles": "CC(CC=O)CCCC(C)(C)O", "note": "(stereo not given)", "viability change, negative = cytotoxic": "-2.8%"},
      {"smiles": "COC(=O)C1CC(=O)C(C(=O)OC)CC1=O", "note": "(stereo not given)", "viability change, negative = cytotoxic": "18.8% [at 8.39 µM]"},
      {"smiles": "NCc1ccc(S(N)(=O)=O)cc1", "viability change, negative = cytotoxic": "8.6% [at 42.5 µM]"},
      {"smiles": "O=C1CC[C@@H](C(=O)O)N1", "viability change, negative = cytotoxic": "-1.18% [at 42.5 µM]"},
      {"smiles": "Cc1cccc(Br)c1", "viability change, negative = cytotoxic": "-13.1%"},
      {"smiles": "Nc1c(N=Nc2ccc(-c3ccc(N=Nc4cc(S(=O)(=O)O)c5ccccc5c4N)cc3)cc2)cc(S(=O)(=O)O)c2ccccc12", "viability change, negative = cytotoxic": "-7.11%"},
      {"smiles": "CC(C)(O)C(=O)c1ccccc1", "viability change, negative = cytotoxic": "1.94%"},
      {"smiles": "O=Nc1ccc(NO)cc1", "viability change, negative = cytotoxic": "9.69%"},
      {"smiles": "Fc1ccc([C@@H]2CCNC[C@H]2COc2ccc3c(c2)OCO3)cc1", "viability change, negative = cytotoxic": "-0.13% [at 42.5 µM]"},
      {"smiles": "Cc1ccc(C(C)C)cc1O", "viability change, negative = cytotoxic": "-6.88%"},
      {"smiles": "CC(=O)Oc1cc2c(s1)CCN(C(C(=O)C1CC1)c1ccccc1F)C2", "note": "(stereo not given)", "viability change, negative = cytotoxic": "4.73% [at 42.5 µM]"},
      {"smiles": "C[N+]1([O-])CCOCC1", "viability change, negative = cytotoxic": "-10.5%"},
      {"smiles": "NCCCCCCN", "Potency": "inactive"},
      {"smiles": "CCN(CC)S(=O)(=O)c1ccc(C(=O)O)cc1", "viability change, negative = cytotoxic": "0.685% [at 42.5 µM]"},
      {"smiles": "CC(C)CCCCCCCCCCCCCCC(=O)O", "viability change, negative = cytotoxic": "6.37%"},
      {"smiles": "c1ccsc1", "viability change, negative = cytotoxic": "12.7%"},
      {"smiles": "OB(O)O", "Potency": "inactive"},
      {"smiles": "NCCN1CCNCC1", "Potency": "inactive"},
      {"smiles": "CCCCCCCCC=O", "viability change, negative = cytotoxic": "-6.14%"},
      {"smiles": "CC1=CC(C)(C)Nc2ccccc21", "Potency": "inactive"},
      {"smiles": "COc1ccc(-c2cc(=O)c3c(O)cc(O[C@@H]4O[C@H](CO[C@@H]5O[C@@H](C)[C@H](O)[C@@H](O)[C@H]5O)[C@@H](O)[C@H](O)[C@H]4O)cc3o2)cc1O", "viability change, negative = cytotoxic": "-0.142% [at 42.5 µM]"},
      {"smiles": "Nc1ccc(Oc2ccc(Cl)cc2)cc1", "viability change, negative = cytotoxic": "-13.5%"},
      {"smiles": "C/C(=C1\\CCOC(=O)S1)N(C=O)Cc1cnc(C)nc1N", "viability change, negative = cytotoxic": "1.37% [at 42.5 µM]"},
      {"smiles": "O=C(c1ccc(F)cc1)C1CCN(CCn2c(=S)[nH]c3ccccc3c2=O)CC1", "viability change, negative = cytotoxic": "4.83% [at 42.5 µM]"},
      {"smiles": "c1ccc2sc(SSN3CCOCC3)nc2c1", "Potency": "inactive"},
      {"smiles": "O=S(=O)(O)c1ccc(O)cc1", "Potency": "inactive"},
      {"smiles": "CCCOC(=O)c1ccccc1", "Potency": "inactive"}
    ]},
    {"assay": "cAMP Responsive Elements (CRE) small molecule agonists, cell-based qHTS assay: qHTS cell viability counter screen (AID 2060914); note: nearly all actives have a fitted effect of over 50% in size", "settings": "CRE-bla HEK293T viability, CellTiter-Glo luminescence, 5 h; series mostly up to 92.4 µM; activity change, negative = cytotoxicity: at the top concentration", "how_it_was_run": "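CRE-bla HEK293T cells in 10% dialyzed FBS medium were exposed to compounds for 3 h at 37C after 18 h plating. CellTiter-Glo was then added in the same wells, and luminescence was read after 30 min at room temperature.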", "values": [
      {"smiles": "CC(C)(C)c1ccc(C(=O)CCCCl)cc1", "activity change, negative = cytotoxicity": "-8.59% [at 42.5 µM]"},
      {"smiles": "CCN(CC)c1ccc2c(-c3ccccc3C(=O)O)c3ccc(=[N+](CC)CC)cc-3oc2c1", "activity change, negative = cytotoxicity": "2.88%"},
      {"smiles": "CC1Cc2ccccc2N1NC(=O)c1ccc(Cl)c(S(N)(=O)=O)c1", "note": "(stereo not given)", "Potency": "inactive"},
      {"smiles": "Cc1ccccc1OCC1CO1", "note": "(stereo not given)", "activity change, negative = cytotoxicity": "0.292%"},
      {"smiles": "CC1=CC=C(C(C)C)CC1", "activity change, negative = cytotoxicity": "-12%"},
      {"smiles": "O=C(O)CCCCC1CCSS1", "note": "(stereo not given)", "Potency": "inactive"},
      {"smiles": "NC(=O)Nc1ccccc1", "activity change, negative = cytotoxicity": "-3.51%"},
      {"smiles": "CCN(C=O)CC", "activity change, negative = cytotoxicity": "2.15%"},
      {"smiles": "CSc1ccc(C(=O)c2[nH]c(=O)[nH]c2C)cc1", "activity change, negative = cytotoxicity": "-3.89% [at 42.5 µM]"},
      {"smiles": "CC(C(O)c1ccc(O)cc1)N1CCC(Cc2ccccc2)CC1", "note": "(stereo not given)", "activity change, negative = cytotoxicity": "-12.4% [at 42.5 µM]"},
      {"smiles": "Cc1nc2n(c(=O)c1CCN1CCC(c3noc4cc(F)ccc34)CC1)CCC[C@H]2O", "activity change, negative = cytotoxicity": "4.41% [at 18.9 µM]"},
      {"smiles": "O=C1CCCc2ccccc21", "activity change, negative = cytotoxicity": "0.599%"},
      {"smiles": "Cc1cc(C)c(S(=O)(=O)O)cc1N=Nc1cc(S(=O)(=O)O)c2ccccc2c1O", "activity change, negative = cytotoxicity": "-1.5%"},
      {"smiles": "CC(CC=O)CCCC(C)(C)O", "note": "(stereo not given)", "activity change, negative = cytotoxicity": "27.7%"},
      {"smiles": "COC(=O)C1CC(=O)C(C(=O)OC)CC1=O", "note": "(stereo not given)", "activity change, negative = cytotoxicity": "-4.18% [at 8.39 µM]"},
      {"smiles": "NCc1ccc(S(N)(=O)=O)cc1", "activity change, negative = cytotoxicity": "2.75% [at 42.5 µM]"},
      {"smiles": "O=C1CC[C@@H](C(=O)O)N1", "activity change, negative = cytotoxicity": "20.6% [at 42.5 µM]"},
      {"smiles": "Cc1cccc(Br)c1", "activity change, negative = cytotoxicity": "-4.56%"},
      {"smiles": "Nc1c(N=Nc2ccc(-c3ccc(N=Nc4cc(S(=O)(=O)O)c5ccccc5c4N)cc3)cc2)cc(S(=O)(=O)O)c2ccccc12", "activity change, negative = cytotoxicity": "-7.54%"},
      {"smiles": "CC(C)(O)C(=O)c1ccccc1", "activity change, negative = cytotoxicity": "0.196%"},
      {"smiles": "O=Nc1ccc(NO)cc1", "activity change, negative = cytotoxicity": "-7.25%"},
      {"smiles": "Fc1ccc([C@@H]2CCNC[C@H]2COc2ccc3c(c2)OCO3)cc1", "activity change, negative = cytotoxicity": "-0.265% [at 42.5 µM]"},
      {"smiles": "Cc1ccc(C(C)C)cc1O", "activity change, negative = cytotoxicity": "-10.7%"},
      {"smiles": "CC(=O)Oc1cc2c(s1)CCN(C(C(=O)C1CC1)c1ccccc1F)C2", "note": "(stereo not given)", "activity change, negative = cytotoxicity": "-25.2% [at 42.5 µM]"},
      {"smiles": "C[N+]1([O-])CCOCC1", "activity change, negative = cytotoxicity": "9.83%"},
      {"smiles": "NCCCCCCN", "Potency": "inactive"},
      {"smiles": "CCN(CC)S(=O)(=O)c1ccc(C(=O)O)cc1", "activity change, negative = cytotoxicity": "-5.61% [at 42.5 µM]"},
      {"smiles": "CC(C)CCCCCCCCCCCCCCC(=O)O", "activity change, negative = cytotoxicity": "-5.61%"},
      {"smiles": "c1ccsc1", "activity change, negative = cytotoxicity": "2.06%"},
      {"smiles": "OB(O)O", "Potency": "inactive"},
      {"smiles": "NCCN1CCNCC1", "Potency": "inactive"},
      {"smiles": "CCCCCCCCC=O", "activity change, negative = cytotoxicity": "-1.93%"},
      {"smiles": "CC1=CC(C)(C)Nc2ccccc21", "Potency": "inactive"},
      {"smiles": "COc1ccc(-c2cc(=O)c3c(O)cc(O[C@@H]4O[C@H](CO[C@@H]5O[C@@H](C)[C@H](O)[C@@H](O)[C@H]5O)[C@@H](O)[C@H](O)[C@H]4O)cc3o2)cc1O", "activity change, negative = cytotoxicity": "-3.79% [at 42.5 µM]"},
      {"smiles": "Nc1ccc(Oc2ccc(Cl)cc2)cc1", "activity change, negative = cytotoxicity": "2.43%"},
      {"smiles": "C/C(=C1\\CCOC(=O)S1)N(C=O)Cc1cnc(C)nc1N", "activity change, negative = cytotoxicity": "-10.8% [at 42.5 µM]"},
      {"smiles": "O=C(c1ccc(F)cc1)C1CCN(CCn2c(=S)[nH]c3ccccc3c2=O)CC1", "activity change, negative = cytotoxicity": "-1.05% [at 42.5 µM]"},
      {"smiles": "c1ccc2sc(SSN3CCOCC3)nc2c1", "Potency": "inactive"},
      {"smiles": "O=S(=O)(O)c1ccc(O)cc1", "Potency": "inactive"},
      {"smiles": "CCCOC(=O)c1ccccc1", "Potency": "inactive"}
    ]}
  ]
}
